Assay results published in PubChem BioAssay AID1159580 (chemical genetic matrix, 2015).
About 2,000 (36%) of roughly 5,500 compounds were called active. Not shown: some 18% with an inconclusive outcome. Cut-off read from the data, not from the text of the source: active = normalized growth mostly below about 0.91 (no sharp cut-off); inconclusive = no clear call, values can overlap the other calls; inactive = mostly above about 0.92. The list shows a part of the results.

Experiment: chemical genetic growth profiling, strain panel (AID 1159580);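 note: tested at 20 µM; growth read once vehicle control cultures reached saturation at 30 °C; 1 = growth at the plate median or of vehicle wells; lower values mean less growth of the strain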
Conditions: S. cerevisiae deletion strains, growth OD
[1] = locus YAL013W, strain DEP1, active compounds read low
[2] = locus YGR078C, strain PAC10, active compounds read low
[3] = locus YJR075W, strain HOC1, active compounds read low
[4] = locus YNL322C, strain KRE1, active compounds read low
[5] = locus YPL055C, strain LGE1, active compounds read low
[6] = locus YPL241C, strain CIN2, active compounds read low
[7] = locus YHR030C, strain SLT2, active compounds read low

Measured: normalized growth

COc1ccc2c(c1)C13CCCCC1C(C2)N(C)CC3 (stereo unspecified)
inactive: [1] 1.02 | locus YAL040C, strain CLN3, active compounds read low 0.995 | locus YCL061C, strain MRC1 (second series), active compounds read low 1 | locus YDR363W, strain ESC2, active compounds read low 0.952 | locus YER002W, strain NOP16, active compounds read low 1 | [2] 0.995 | locus YGR229C, strain SMI1, active compounds read low 0.991 | [3] 0.985 | locus YNL128W, strain TEP1, active compounds read low 1.01 | locus YNL175C, strain NOP13, active compounds read low 1.01 | locus YNL197C, strain WHI3, active compounds read low 1.01 | locus YNL224C, strain SQS1, active compounds read low 1.01 | [4] 1 | locus YOR083W, strain WHI5 (second series), active compounds read low 0.97 | [5] 0.967 | [6] 0.998

CC[C@@H](CO)NC(=O)[C@@H]1C=C2c3cccc4c3c(cn4C)C[C@H]2N(C)C1
inactive: [7] 1 | locus YHR079C, strain IRE1, active compounds read low 0.989 | locus YJL095W, strain BCK1, active compounds read low 0.981 | locus YJR066W, strain TOR1, active compounds read low 0.926 | locus YLR113W, strain HOG1, active compounds read low 1.02 | locus YNL183C, strain NPR1, active compounds read low 0.928 | locus YOR231W, strain MKK1, active compounds read low 1 | locus YPL256C, strain CLN2, active compounds read low 0.973

CCOC(=O)CC(=O)CSc1nnc(N)s1
inactive: [1] 0.998 | locus YBR229C, strain ROT2, active compounds read low 0.988 | locus YCL061C, strain MRC1, active compounds read low 1.04 | locus YDL101C, strain DUN1, active compounds read low 1.04 | locus YDR150W, strain NUM1, active compounds read low 1 | locus YEL061C, strain CIN8, active compounds read low 1 | [2] 1.02 | [7] 1.13 | locus YHR087W, strain rtc3, active compounds read low 0.992 | locus YJR043C, strain POL32, active compounds read low 1.06 | [3] 1.01 | locus YLR039C, strain RIC1, active compounds read low 1 | locus YLR058C, strain SHM2 (second series), active compounds read low 0.999 | locus YLR085C, strain ARP6, active compounds read low 1.04 | locus YLR262C, strain YPT6, active compounds read low 1.01 | locus YML094W, strain GIM5, active compounds read low 1.02 | locus YMR219W, strain ESC1, active compounds read low 1 | locus YMR263W, strain SAP30, active compounds read low 1.02 | locus YMR307W, strain GAS1, active compounds read low 0.985 | locus YNL153C, strain GIM3, active compounds read low 1.05 | locus YNL298W, strain CLA4 (second series), active compounds read low 1.05 | [4] 1.02 | locus YNR030W, strain Alg12, active compounds read low 1.02 | locus YOL006C, strain TOP1, active compounds read low 1.13 | [5] 0.978 | [6] 1.02 | locus YPR135W, strain CTF4, active compounds read low 1.11
